Experimental data as given in ChEMBL document CHEMBL3988442, “University of Dundee, Small-Polar-MMV Screening Library” (2021).
The campaign covered roughly 48,000 compounds. About 13,000 (27%) showed an effect of 50% or more. This is one part of the list.

Each molecule was assayed on Wolbachia pipientis (assay: Anti-Wolbachia Cell-Based Screen). Settings: 5 µM.
Type: functional
Set-up: scale not given: in the data most compounds retested in dose-response had high values

Structure (SMILES)	Percent Effect
CCOc1ccc(Br)cc1-c1cc(N)[nH]n1.Cl	161.1%
COc1ccc(OCc2cc(C(=O)N3CCSCC3)n[nH]2)c(Cl)c1	-44.95%
CCc1cc(CN(C)Cc2nc(-c3ccc(OC)cc3F)oc2C)on1	-9.467%
Nc1cc(C(=O)NCC2CCN(Cc3ccncc3F)C2)ccn1 (configuration not stated)	-104.6%
CCOc1ccc(CCCC(=O)N2CCC(C(=O)NC)C2)cc1C (configuration not stated)	83.39%
NC(=O)COc1ccc(CN2CCNC(C(=O)NC3CC3)C2)cc1Cl (configuration not stated)	-45.28%
CCC(=O)NCC(=O)Nc1c(C)cnn1Cc1cc(F)ccc1F	-6.238%
CN(C)c1cc(N2CCN(c3ccccn3)CC2)ncn1	109.8%
CCN(CC)C(=O)N1CCN(C2=NCC(C)S2)CC1 (configuration not stated)	-3.513%
COC(=O)CCNC(=O)c1ccoc1CN1c2ccccc2CC1C (configuration not stated)	-5.639%
Cn1c(Cn2cccn2)nnc1C1CCCN(c2ccncc2)C1 (configuration not stated)	-11.32%
CN1CCCN(C(=O)c2cc3c(s2)CCN3C(=O)c2ccccc2)CC1	-3.728%
Cc1ccc(C)c2c(O)cc(CNCC(N)=O)nc12	-7.963%
CC(NC(=O)NC1CCN(Cc2ccccn2)CC1)c1nncn1C (configuration not stated)	0.2394%
Cc1cnc(N2CC[C@@H]3O[C@H](COCc4ccccn4)CC[C@@H]32)nc1.O=C(O)C(F)(F)F.O=C(O)C(F)(F)F	-4.87%
O=C(NCCc1ccsc1)Nc1cccnc1N1CCCC1	0.6987%
Cc1ccc2c(c1)C(NC1CCN(C)CC1)CCCO2 (configuration not stated)	0.3143%
COCCCN(Cc1cnc(-c2ccccn2)nc1)C1CCN(C)CC1	120.4%
C=C(C)CNc1nc(CS(=O)(=O)c2ccccc2)cs1	-10.96%
CC(C)Cc1noc(CN2CCN(C(=O)c3ccccc3F)CC2)n1	100.3%
Cc1ccc(N2CCN(C(=O)[C@@H]3CCC(=O)N3)CC2=O)cc1	107.8%
Cc1cc(C)nc(C2CCCN2C(=O)c2cnco2)n1 (configuration not stated)	140.7%
COCC(O)CNc1cncc(Br)c1 (configuration not stated)	-2.667%

Structure (SMILES)	Percent Effect
CC(C)[C@H]1CN(CCS(C)(=O)=O)C[C@@H]1NC(=O)c1ccc(=O)[nH]c1	-6.33%
COc1ccccc1CC(=O)NS(=O)(=O)c1ccc(NC(C)=O)cc1	120.5%
CCN1CCOC(CNCc2ccc(OC)c(F)c2)C1 (configuration not stated)	-3.361%
COC(C)c1noc(CN(C)c2nccnc2C#N)n1 (configuration not stated)	3.907%
Cc1ccc(C(=O)N2C[C@@H](C(=O)O)[C@H](c3ccncc3)C2)cc1F	1.77%
Cn1cc(CN2C[C@@H]3CN(Cc4ccoc4)CCO[C@@H]3C2)cn1.O=C(O)C(F)(F)F.O=C(O)C(F)(F)F	1.152%
CC(C)N(C)[C@@H]1CCN(C(=O)[C@H]2CCCO2)[C@H]1Cc1cnn(C)c1	-7.042%
Cn1c(C(F)(F)F)nn(CCNC(=O)NCc2ccccc2)c1=O	-13.86%
Cc1nc(C)n(CC2CCCN2Cc2nc(C3CC3)no2)n1 (configuration not stated)	2.651%
O=C(O)C(F)(F)F.O=C(c1cccc(F)c1)N1CCC2(CC1)CC(N1CCOCC1)C2	110.5%
Cc1cnn(CC2CCCN2Cc2nnc(C)o2)c1 (configuration not stated)	108.8%
Cc1nc(CN2CCC(Oc3ccc(F)cc3C)(C(=O)O)CC2)co1	-0.386%
CCC(=O)Nc1ccc2c(c1)C1(CCOCC1)CN2CCOC.O=C(O)C(F)(F)F	101.5%
COc1cc(C(=O)Nc2c(C)noc2C)ccc1C	5.924%
Cc1cc(-c2cnc(NCc3ccncc3)nc2C(C)C)on1	155.1%
CCc1n[nH]c(C2CN(CC(=O)N(C)Cc3ccco3)CCO2)n1 (configuration not stated)	-22.35%
CCN1CC2(CC1=O)CN(C(=O)N(C)C)CCN(S(C)(=O)=O)C2 (configuration not stated)	-16.32%
COc1ccc2c(c1)CC(NCc1cccc(CO)c1)CC2 (configuration not stated)	-7.175%
COCCN1C(=O)CCC12CCN(c1ncc(F)cn1)CC2.O=C(O)C(F)(F)F	4.325%
CCn1cc2c(n1)C(COCC1CC1)CN(C(=O)c1cnoc1C)C2 (configuration not stated)	-6.391%
CCCc1cc(C(=O)N(Cc2cccnc2)Cc2cccnc2)[nH]n1	-21.08%
c1cn(CCn2cnnc2)c(-c2cc3n(n2)CCCNC3)n1	-4.741%
Cc1nn(C2CCCCC2)c2nc(C(C)(C)CN3CCOCC3)[nH]c12	104.5%

Structure (SMILES)	Percent Effect
CNc1ccc(CC2CCCN(Cc3c[nH]cn3)C2)nn1 (configuration not stated)	113.9%
Cc1n[nH]c(C)c1C1CCCN1C(=O)CNC(=O)C(C)(C)C (configuration not stated)	1.097%
C=C(C)COc1cccc(CN(C)C(C)c2ccncn2)c1 (configuration not stated)	2.778%
COc1cc(CNCc2c(C)nn(C)c2N(C)C)ccn1	-5.351%
CCc1c(C)nc(C)nc1N1C[C@@H](CN(C)C)[C@@H](CO)C1	-2.089%
COc1nn(C)cc1C(=O)N1CCC(c2nnc(C(C)C)o2)CC1	80.59%
CC(C)c1cc(N[C@H](C(N)=O)C(C)C)n2nccc2n1	-22.97%
O=C(c1cc(C2CCCCN2CCO)n[nH]1)N1CCOCC1.O=CO (configuration not stated)	127.4%
O=C(NCCc1nnc2n1CCC2)c1ccccc1OC1CCCC1	-0.3605%
CC(C)c1ncncc1C(=O)N1CCCN(Cc2cccs2)CC1	14.44%
CCNC(=O)Cc1ccc(NC(=O)NC(CC)c2ccncc2)cc1 (configuration not stated)	3.124%
Cc1ccc(CCNC(=O)N2CCC(Cc3cnn(C)c3)C2)cn1 (configuration not stated)	129.7%
CCNc1cc2c(nn1)CCN(C(=O)c1cc3c(s1)CCOC3)C2	6.196%
COc1cc2c(cc1OC)S(=O)(=O)N(Cc1ccccc1C)C2=O	-3.651%
CCC1c2ccsc2CCN1C(=O)NCc1cc[nH]n1 (configuration not stated)	5.553%
Cc1occc1CNC(=O)C1(C)CCCN1C(=O)c1ccccc1 (configuration not stated)	-1.558%
CC(C)CC(=O)NCCn1nc(C2CCNC2)c2cccnc21.Cl (configuration not stated)	97.32%
COCCNC(=O)c1cc2c(nc1O)CC(c1cccs1)CC2=O (configuration not stated)	7.497%
CCCc1cc(CN(C)C2CC(C)(C)NC(C)(C)C2)n[nH]1	-6.342%
CC(=O)N1CCC(c2nccnc2-c2ccc(F)cc2)CC1	97.61%
OC(COCc1cccs1)CN1CCC(c2ccn[nH]2)CC1 (configuration not stated)	-8.119%
Cc1ccc2cc(C3(O)CCN(C)CC3)ccc2n1	-2.467%
CN(C)c1cc2c(nn1)CCN(C(=O)c1cc3c(s1)CCCC3)C2	1.352%

Structure (SMILES)	Percent Effect
Cc1cnc(N2CCCC3(COCCN(c4ccc(C)nn4)C3)C2)nc1 (configuration not stated)	111.1%
Cc1c(C(=O)O)oc2ccc(I)cc12	125.9%
CCN(CC)S(=O)(=O)N1CCCC1c1nnc2n1CCN(C)CC2 (configuration not stated)	109.2%
O=C1[C@H]2CN(c3ncc(F)cn3)C[C@H]2CN1CC1CC1	15.28%
O=C(O)C(F)(F)F.OCCOCc1n[nH]c2c1CN(Cc1ccccn1)C2	-2.311%
CN(C)C(=O)c1cccc(C2CNCCN2C)c1 (configuration not stated)	117.5%
O=C(NCc1ccccn1)NC1CCOc2ccccc21 (configuration not stated)	10.12%
CN1CCN(C[C@@H]2CN(Cc3c(Cl)cncc3Cl)C[C@@H]2CO)CC1	-1.243%
Cc1ccc(CN2CCC3(CC2)C(=O)N(CC(C)C)CCN3C)o1.O=C(O)C(F)(F)F.O=C(O)C(F)(F)F	-29.49%
CN(C)S(=O)(=O)N1CCN(c2ccnc(N3CCCC3)n2)CC1	6.981%
CN1CCC2(C=C(C(=O)N3CCCC3)c3ccccc32)CC1.O=C(O)C(F)(F)F	-7.584%
CCc1noc(C)c1C(=O)N1CCCC1Cn1nc(C)cc1C (configuration not stated)	-1.879%
Nc1nccc(C2CCN(c3cnccn3)C2)n1 (configuration not stated)	100.6%
O=C1COc2ccc(C(=O)NS(=O)(=O)c3ccc(F)cc3F)cc2N1	1.32%
O=S(=O)(c1ccc(F)cc1)N1CCCC1c1cc[nH]n1 (configuration not stated)	93.9%
NC(=O)NC(=O)CN1CCN(CC2CC2)c2ccccc21	-3.453%
O=C(C[S+]([O-])Cc1ccccc1F)N1CCc2sccc2C1 (configuration not stated)	15.13%
CCC1CCCN(CC(=O)Nc2oc(C)c3c(C)n[nH]c(=O)c23)C1 (configuration not stated)	7.246%
CN(C)C(=O)CN1C[C@@H]2CC[C@H](C1)N(Cc1c(F)cccc1Cl)C2	-24.65%
COCCN1CCC(C(=O)N(C)CCOc2ccc(C)cc2Cl)C1 (configuration not stated)	-22.94%
CS(=O)(=O)Cc1ccc(CNC(=O)c2cccnc2O)cc1	12.39%
COc1ccc(C(=O)O)c(OCC(=O)NC(C)c2ccccc2)c1 (configuration not stated)	-11.95%
CS(=O)(=O)NC1CCCN(Cc2ccc(OCc3ccccn3)cc2)C1 (configuration not stated)	2.735%
